# Several values for one entry are separate records, joined by “and”; a condition that tells them apart may be missing. Equal values may be shown once. Results filed as inconclusive are left out. Activity calls are given as the source filed them. How the source made its calls: active means hit-call score of the fitted dose curve at least 0.9, where 1 is the maximum; inconclusive means response in the unintended direction; inactive means score below 0.9.
# Experiments:
# [1] = biological target: human Serotonin, 5-Hydroxytryptamine Receptor 3 (5HT3), HTR3A (gene 3359) (UniProt P46098); assay: NVS_LGIC_h5HT3: NovaScreen (NVS) Ligand-Gated Ion Channel Assay for human Serotonin, 5-Hydroxytryptamine Receptor 3 (5HT3) (AID 2283325)
# Summary of the method: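 Radioligand displacement binding to human 5-HT3 from HEK293 membranes, read by filter-based scintillation counting after 1 h. Screen at 25 uM in duplicate; chemicals passing threshold were retested in concentration-response up to 50 uM.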
# [2] = biological target: rat Thyrotropin Releasing Hormone Receptor (TRH), Trhr (gene 25570) (UniProt Q01717); assay: NVS_GPCR_rTRH: NovaScreen (NVS) G Protein-Coupled Receptor Assay for rat Thyrotropin Releasing Hormone Receptor (TRH) (AID 2283329);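 further: hit means lower bound tracer signal versus DMSO baseline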
# rat Thyrotropin Releasing Hormone Receptor (TRH), Trhr (gene 25570), sequence (Q01717 whole entry, looked up): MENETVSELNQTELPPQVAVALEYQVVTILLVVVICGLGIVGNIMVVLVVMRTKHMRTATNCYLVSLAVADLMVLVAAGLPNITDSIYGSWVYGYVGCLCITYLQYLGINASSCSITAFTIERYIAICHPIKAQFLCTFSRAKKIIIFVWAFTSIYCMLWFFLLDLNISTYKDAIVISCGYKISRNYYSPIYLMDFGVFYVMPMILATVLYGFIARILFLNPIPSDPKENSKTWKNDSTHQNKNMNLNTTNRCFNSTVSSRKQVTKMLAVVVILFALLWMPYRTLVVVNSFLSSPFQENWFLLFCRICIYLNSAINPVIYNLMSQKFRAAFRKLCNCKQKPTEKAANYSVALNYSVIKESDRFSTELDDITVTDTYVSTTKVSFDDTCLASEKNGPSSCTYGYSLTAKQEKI
# Summary of the method: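 Rat forebrain membranes; radioligand displacement at TRH receptor by filter-based scintillation counting, read 4 h after dosing. Duplicate single-point screen at 25 uM, actives rerun in concentration series; loss of signal relative to DMSO.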
# [3] = biological target: chimpanzee Androgen Receptor (AR), AR (gene 747460) (UniProt O97775); assay: NVS_NR_cAR: NovaScreen (NVS) Nuclear Receptor Binding Assay for chimpanzee Androgen Receptor (AR) (AID 2283346);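 further: radioligand displacement from AR measured by scintillation counting in a cell-free assay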
# Summary of the method: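 Cell-free radioligand displacement using receptor protein extracted from Sf9/Sf21 cells; bound radioligand measured by scintillation counting 72 hours after chemical dosing. Loss of signal versus DMSO baseline indicates binding; primary screen single-concentration in duplicate at 25 uM, actives followed in concentration series.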
# [4] = biological target: human Peripheral-type Benzodiazepine Receptor (PBR), TSPO (gene 706) (UniProt P30536); assay: NVS_MP_hPBR: NovaScreen (NVS) Membrane Protein Assay for human Peripheral-type Benzodiazepine Receptor (PBR) (AID 2283331);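 further: hits reduce radioligand binding relative to DMSO baseline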
# human Peripheral-type Benzodiazepine Receptor (PBR), TSPO (gene 706), sequence (P30536 whole entry, looked up): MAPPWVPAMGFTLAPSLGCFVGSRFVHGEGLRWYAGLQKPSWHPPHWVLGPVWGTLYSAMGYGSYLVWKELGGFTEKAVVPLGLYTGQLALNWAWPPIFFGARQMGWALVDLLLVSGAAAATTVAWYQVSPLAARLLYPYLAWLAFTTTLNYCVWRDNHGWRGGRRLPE
# Summary of the method: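 Human colonic cell membranes were incubated with test chemical for 1 hour; radioligand binding was measured by filter-based scintillation counting. Primary screen ran in duplicate at 25 uM, with actives followed in concentration series; loss of signal versus DMSO baseline.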
# [5] = biological target: rat Peripheral-type Benzodiazepine Receptor (PBR), Tspo (gene 24230) (UniProt P16257); assay: NVS_MP_rPBR: NovaScreen (NVS) Membrane Protein Assay for rat Peripheral-type Benzodiazepine Receptor (PBR) (AID 2283335)
# rat Peripheral-type Benzodiazepine Receptor (PBR), Tspo (gene 24230), sequence (P16257 whole entry, looked up): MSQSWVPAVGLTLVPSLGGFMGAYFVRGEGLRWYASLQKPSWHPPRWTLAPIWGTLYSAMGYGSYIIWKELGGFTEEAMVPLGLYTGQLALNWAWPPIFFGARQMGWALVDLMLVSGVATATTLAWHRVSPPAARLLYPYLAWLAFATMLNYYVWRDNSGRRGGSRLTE
# Summary of the method: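 Radioligand displacement, rat kidney membrane prep, 1 h exposure, filter-based scintillation read; DMSO baseline, loss-of-signal scored. Primary screen at 25 uM in duplicate, actives followed up in concentration series.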
# [6] = biological target: rat Opioid Receptor, Non-selective Binding, Oprm1 (gene 25601) (UniProt P33535); assay: NVS_GPCR_rOpiate_NonSelective: NovaScreen (NVS) G Protein-Coupled Receptor Assay for rat Opioid Receptor, Non-selective Binding (AID 2283318)
# rat Opioid Receptor, Non-selective Binding, Oprm1 (gene 25601), sequence (P33535 whole entry, looked up): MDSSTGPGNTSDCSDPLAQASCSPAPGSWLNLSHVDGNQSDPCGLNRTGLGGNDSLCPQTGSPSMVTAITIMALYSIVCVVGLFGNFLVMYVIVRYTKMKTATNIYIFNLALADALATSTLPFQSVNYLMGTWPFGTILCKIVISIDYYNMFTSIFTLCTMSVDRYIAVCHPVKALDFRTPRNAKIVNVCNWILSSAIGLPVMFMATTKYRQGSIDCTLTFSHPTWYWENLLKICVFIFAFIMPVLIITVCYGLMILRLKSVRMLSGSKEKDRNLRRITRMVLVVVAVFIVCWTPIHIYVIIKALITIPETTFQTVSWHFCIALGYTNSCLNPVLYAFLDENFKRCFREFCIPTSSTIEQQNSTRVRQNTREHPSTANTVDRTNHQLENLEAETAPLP
# Summary of the method: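 Rat forebrain membranes, cell-free radioligand binding with filter-based scintillation counting, read 1.5 h after dosing. Primary screen in duplicate at 25 uM; actives retested in concentration series. Loss of signal versus DMSO baseline scored.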
# NCBI gene 24521 = assay: NVS_IC_rKATPCh: NovaScreen (NVS) Ion Channel Assay for rat Potassium Channel, ATP-Sensitive (KATPCh) (AID 2283319)
# Summary of the method: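 Rat cortical membranes; radioligand binding at ATP-sensitive K channel site, filter-based scintillation counting 2 h after dosing. Single-point duplicate screen at 25 uM, hits rerun in concentration-response up to 50 uM; loss of signal versus DMSO.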
# [7] = biological target: Sodium channel protein type 1 subunit alpha (Rattus norvegicus) (UniProt P04774); assay: NVS_IC_rNaCh_site2: NovaScreen (NVS) Ion Channel Assay for rat Sodium Channel, Site 2 (NaCh) (AID 2283322);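 further: hit means loss of radioligand binding signal relative to DMSO so AC50 marks displacement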
# Summary of the method: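 Membranes: rat forebrain. Format: competitive radioligand displacement, filter separation, scintillation readout, 1 h exposure. Primary screen in duplicate at 25 uM; actives retested in concentration series.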
# [8] = biological target: rat Gamma-Aminobutyric Acid Type A Receptor, Non-Selective (GABAR-NonSelective), Gabra1 (gene 29705) (UniProt P62813); assay: NVS_LGIC_rGABAR_NonSelective: NovaScreen (NVS) Ligand-Gated Ion Channel Assay for rat Gamma-Aminobutyric Acid Type A Receptor, Non-Selective (GABAR-NonSelective) (AID 2283326)
# rat Gamma-Aminobutyric Acid Type A Receptor, Non-Selective (GABAR-NonSelective), Gabra1 (gene 29705), sequence (P62813 whole entry, looked up): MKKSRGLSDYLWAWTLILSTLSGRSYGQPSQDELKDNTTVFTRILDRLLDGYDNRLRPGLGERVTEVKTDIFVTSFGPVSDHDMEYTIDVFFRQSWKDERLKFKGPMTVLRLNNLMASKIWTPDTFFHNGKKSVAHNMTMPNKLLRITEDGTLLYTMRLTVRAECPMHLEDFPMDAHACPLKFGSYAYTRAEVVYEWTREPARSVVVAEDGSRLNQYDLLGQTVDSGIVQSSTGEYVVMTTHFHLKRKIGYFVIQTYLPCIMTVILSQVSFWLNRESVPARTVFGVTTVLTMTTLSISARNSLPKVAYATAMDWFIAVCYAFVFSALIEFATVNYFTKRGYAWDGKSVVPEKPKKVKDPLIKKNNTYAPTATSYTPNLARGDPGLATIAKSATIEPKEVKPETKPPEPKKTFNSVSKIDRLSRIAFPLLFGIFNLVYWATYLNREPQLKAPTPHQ
# Summary of the method: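 Radioligand displacement on rat whole-brain extract, 1 h, filter scintillation readout; signal loss fitted versus DMSO. Primary screen in duplicate at 25 uM; hits (e.g. ≥30% inhibition) retested in concentration-response up to 50 uM.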
# [9] = NVS_IC_rCaBTZCHL: NovaScreen (NVS) Ion Channel Assay for Calcium Channel, Type L, Benzothiazepine Site (CaBTZCHL) (AID 2283337)
# Summary of the method: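 Radioligand binding to the benzothiazepine site of L-type Ca channels in rat cortical membranes (cell-free), 1.5 h after dosing; filter-based scintillation counting. Loss of signal relative to DMSO baseline; primary single-concentration screen at 25 uM, actives then run in concentration series.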
# [10] = biological target: rat Glutamate, MK-801 Agonist Site (GluNMDA_MK801), Grin1 (gene 24408) (UniProt P35439); assay: NVS_LGIC_rGluNMDA_MK801_Agonist: NovaScreen (NVS) Ligand-Gated Ion Channel Assay for rat Glutamate, MK-801 Agonist Site (GluNMDA_MK801) (AID 2283340)
# Summary of the method: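 Radioligand binding at MK-801 site in rat forebrain membranes, 1.5 h incubation, filter-based scintillation counting. Initially 25 uM in duplicate; actives then run in concentration-response up to 50 uM, fitted for gain of signal versus DMSO.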
# [11] = tested on: guinea pig Histamine Receptor (H2), gene 100729734; assay: NVS_GPCR_gH2: NovaScreen (NVS) G Protein-Coupled Receptor Assay for guinea pig Histamine Receptor (H2) (AID 2283342)
# Summary of the method: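 Radioligand displacement on guinea pig striatal membranes, 1 h after dosing, filter-based scintillation counting; loss of signal versus DMSO. Single-point screen at 25 uM in duplicate, then concentration-response up to 50 uM.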
# [12] = biological target: bovine Estrogen Receptor (ER), ESR1 (gene 407238) (UniProt P49884); assay: NVS_NR_bER: NovaScreen (NVS) Nuclear Receptor Binding Assay for bovine Estrogen Receptor (ER) (AID 2283345);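 further: actives lower the bound radioligand count which means they displace the ER ligand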
# bovine Estrogen Receptor (ER), ESR1 (gene 407238), sequence (P49884 whole entry, looked up): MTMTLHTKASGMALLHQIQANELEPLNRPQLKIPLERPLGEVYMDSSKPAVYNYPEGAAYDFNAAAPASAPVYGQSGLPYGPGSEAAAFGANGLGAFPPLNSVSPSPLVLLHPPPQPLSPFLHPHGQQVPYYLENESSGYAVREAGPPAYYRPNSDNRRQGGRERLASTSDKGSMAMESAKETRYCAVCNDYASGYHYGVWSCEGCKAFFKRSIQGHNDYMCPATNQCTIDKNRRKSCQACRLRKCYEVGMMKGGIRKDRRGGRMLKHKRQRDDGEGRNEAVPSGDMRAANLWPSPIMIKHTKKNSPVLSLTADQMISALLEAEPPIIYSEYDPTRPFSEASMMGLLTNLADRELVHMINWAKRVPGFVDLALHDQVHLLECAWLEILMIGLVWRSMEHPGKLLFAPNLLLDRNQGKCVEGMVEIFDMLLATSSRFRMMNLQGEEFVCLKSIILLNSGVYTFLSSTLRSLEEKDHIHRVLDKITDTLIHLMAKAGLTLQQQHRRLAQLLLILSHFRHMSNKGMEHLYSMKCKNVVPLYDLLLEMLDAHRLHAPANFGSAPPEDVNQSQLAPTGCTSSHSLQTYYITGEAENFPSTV
# Summary of the method: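 Cell-free radioligand binding with bovine uterine membrane extracts, read 18 hours after dosing by scintillation counting. Loss of signal versus DMSO baseline indicates displacement. Primary screen run in duplicate at 25 uM, actives followed in concentration series.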
# [13] = NVS_IC_rCaDHPRCh_L: NovaScreen (NVS) Ion Channel Assay for rat Calcium Channel, Type L, Dihydropyridine Site (CaDHPRCh_L) (AID 2283320)
# Summary of the method: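 Radioligand binding to dihydropyridine site on rat cortical membranes, filter-based scintillation counting, 1 h after dosing. Screened in duplicate at 25 uM; actives rerun in concentration-response up to 50 uM. Loss of signal versus DMSO baseline.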
# [14] = biological target: Voltage-gated inwardly rectifying potassium channel KCNH2 (Homo sapiens) (UniProt Q12809); assay: NVS_IC_hKhERGCh: NovaScreen (NVS) Ion Channel Assay for human Potassium Channel ERG (KhERGCh) (AID 2283333)
# Voltage-gated inwardly rectifying potassium channel KCNH2 (Homo sapiens), sequence (Q12809 whole entry, looked up): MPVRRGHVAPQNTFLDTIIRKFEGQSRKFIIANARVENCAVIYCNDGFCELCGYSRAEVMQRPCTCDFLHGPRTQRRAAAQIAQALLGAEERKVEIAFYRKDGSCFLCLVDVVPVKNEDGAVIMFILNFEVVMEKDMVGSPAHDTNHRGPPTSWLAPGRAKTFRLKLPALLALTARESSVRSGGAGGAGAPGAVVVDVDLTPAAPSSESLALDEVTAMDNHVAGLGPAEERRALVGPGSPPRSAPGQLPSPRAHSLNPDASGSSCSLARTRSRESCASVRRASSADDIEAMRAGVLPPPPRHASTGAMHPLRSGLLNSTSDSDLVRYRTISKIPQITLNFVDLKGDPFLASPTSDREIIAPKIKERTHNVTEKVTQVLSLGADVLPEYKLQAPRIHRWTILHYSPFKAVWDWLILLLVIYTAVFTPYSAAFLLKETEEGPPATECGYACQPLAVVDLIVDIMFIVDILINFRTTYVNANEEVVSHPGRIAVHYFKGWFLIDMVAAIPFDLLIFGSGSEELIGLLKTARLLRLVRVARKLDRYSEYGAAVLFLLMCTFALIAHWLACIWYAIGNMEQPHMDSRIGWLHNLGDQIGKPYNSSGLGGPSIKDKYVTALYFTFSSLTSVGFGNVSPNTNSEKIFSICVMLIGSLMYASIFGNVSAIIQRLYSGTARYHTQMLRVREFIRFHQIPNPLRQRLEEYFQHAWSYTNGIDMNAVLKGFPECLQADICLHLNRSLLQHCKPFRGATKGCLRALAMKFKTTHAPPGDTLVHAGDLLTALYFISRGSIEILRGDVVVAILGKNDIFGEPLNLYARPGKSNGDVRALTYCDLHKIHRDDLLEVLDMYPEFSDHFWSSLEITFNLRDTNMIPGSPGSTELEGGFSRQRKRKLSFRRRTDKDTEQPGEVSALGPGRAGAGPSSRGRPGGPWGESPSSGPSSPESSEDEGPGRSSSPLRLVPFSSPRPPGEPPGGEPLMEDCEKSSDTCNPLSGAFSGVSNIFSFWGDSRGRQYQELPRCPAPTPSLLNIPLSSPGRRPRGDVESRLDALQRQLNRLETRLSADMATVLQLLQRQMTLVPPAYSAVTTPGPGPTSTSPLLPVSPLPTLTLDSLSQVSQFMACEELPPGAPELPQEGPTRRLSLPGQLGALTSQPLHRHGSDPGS
# Summary of the method: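 Cell-free radioligand competition binding on hERG protein extracted from CHO cells, read by filter-based scintillation counting 0.75 h after dosing. Primary screen at 25 uM in duplicate, actives followed in concentration series. Signal loss fitted versus DMSO.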
# [15] = biological target: bovine Gamma-Aminobutyric Acid Type A Receptor Agonist (GABAR Agonist), GABRA1 (gene 780973) (UniProt P08219); assay: NVS_LGIC_bGABAR_Agonist: NovaScreen (NVS) Ligand-Gated Ion Channel Assay for bovine Gamma-Aminobutyric Acid Type A Receptor Agonist (GABAR Agonist) (AID 2283338)
# bovine Gamma-Aminobutyric Acid Type A Receptor Agonist (GABAR Agonist), GABRA1 (gene 780973), sequence (P08219 whole entry, looked up): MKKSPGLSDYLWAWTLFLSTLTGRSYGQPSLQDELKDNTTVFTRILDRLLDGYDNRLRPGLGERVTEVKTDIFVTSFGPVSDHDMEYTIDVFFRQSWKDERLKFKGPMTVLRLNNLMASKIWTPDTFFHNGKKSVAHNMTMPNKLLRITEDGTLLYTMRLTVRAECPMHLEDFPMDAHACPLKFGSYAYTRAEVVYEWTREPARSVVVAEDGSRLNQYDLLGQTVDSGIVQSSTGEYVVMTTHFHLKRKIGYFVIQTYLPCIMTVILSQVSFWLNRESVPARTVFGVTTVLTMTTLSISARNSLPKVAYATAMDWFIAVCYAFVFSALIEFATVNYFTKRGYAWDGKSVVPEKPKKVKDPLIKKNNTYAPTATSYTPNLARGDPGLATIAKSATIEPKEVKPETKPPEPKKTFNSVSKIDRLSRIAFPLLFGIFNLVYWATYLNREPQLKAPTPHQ
# Summary of the method: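 Radioligand binding to bovine cerebellar membranes in agonist format, read by filter-based scintillation counting after 1 h. Primary screen in duplicate at 25 uM, with actives followed in concentration series. Gain of signal versus DMSO.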
# [16] = biological target: rat Vasopressin 1 Receptor (V1), Avpr1a (gene 25107) (UniProt P30560); assay: NVS_GPCR_rV1: NovaScreen (NVS) G Protein-Coupled Receptor Assay for rat Vasopressin 1 Receptor (V1) (AID 2283316)
# Summary of the method: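 Radioligand binding on rat liver membranes, 1.5 h incubation, filter-based scintillation counting. Single 25 uM screen in duplicate; chemicals meeting threshold (e.g. 30% inhibition) run in concentration-response up to 50 uM.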
# [17] = biological target: human Androgen Receptor (AR), AR (gene 367) (UniProt P10275); assay: NVS_NR_hAR: NovaScreen (NVS) Nuclear Receptor Binding Assay for human Androgen Receptor (AR) (AID 2283332)
# human Androgen Receptor (AR), AR (gene 367), sequence (P10275 whole entry, looked up): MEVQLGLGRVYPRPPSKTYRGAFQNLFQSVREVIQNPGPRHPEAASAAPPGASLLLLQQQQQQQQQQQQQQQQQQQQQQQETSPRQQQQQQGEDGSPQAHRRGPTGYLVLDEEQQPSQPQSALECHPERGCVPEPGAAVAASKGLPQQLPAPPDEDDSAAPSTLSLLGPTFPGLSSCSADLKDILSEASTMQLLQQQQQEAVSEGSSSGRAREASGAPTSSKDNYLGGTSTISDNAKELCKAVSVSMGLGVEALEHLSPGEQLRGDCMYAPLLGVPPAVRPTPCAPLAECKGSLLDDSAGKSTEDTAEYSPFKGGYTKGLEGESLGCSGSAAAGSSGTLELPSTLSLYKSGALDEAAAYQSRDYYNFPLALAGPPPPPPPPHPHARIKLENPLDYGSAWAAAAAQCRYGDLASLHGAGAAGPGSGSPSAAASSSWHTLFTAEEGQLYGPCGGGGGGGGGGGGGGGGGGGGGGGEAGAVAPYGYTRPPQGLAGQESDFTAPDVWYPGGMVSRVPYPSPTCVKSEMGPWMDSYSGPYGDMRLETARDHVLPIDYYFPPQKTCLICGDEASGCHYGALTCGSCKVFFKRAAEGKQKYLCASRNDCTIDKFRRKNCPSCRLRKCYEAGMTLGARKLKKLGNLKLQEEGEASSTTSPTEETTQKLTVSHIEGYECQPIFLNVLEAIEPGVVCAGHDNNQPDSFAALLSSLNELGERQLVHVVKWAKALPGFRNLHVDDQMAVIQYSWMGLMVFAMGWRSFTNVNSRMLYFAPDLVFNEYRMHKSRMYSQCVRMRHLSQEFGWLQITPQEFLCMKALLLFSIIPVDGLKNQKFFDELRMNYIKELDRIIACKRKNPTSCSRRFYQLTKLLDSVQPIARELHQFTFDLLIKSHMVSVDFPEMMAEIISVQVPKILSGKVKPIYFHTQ
# Summary of the method: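 Actives from a duplicate 25 uM single-point screen went on to concentration series. Read-out after 20 h was scintillation counting of displaced radioligand in LnCAP extract, with DMSO as baseline.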
smiles,measurement,setting,value
CCCCC(CC)C(=O)O (stereo not given),outcome,[1],inactive
Cc1cc(C(=C2C=CC(=Nc3ccc(S(=O)(=O)O)cc3)C=C2)c2ccc(Nc3ccc(S(=O)(=O)O)cc3)cc2)cc(S(=O)(=O)O)c1N,outcome,[2],inactive
same,AC50,[3],15.5 µM (active)
C/C=C/C(=O)C1=C(C)CCCC1(C)C,AC50,[4],10.8 µM (active)
same,AC50,[5],16.8 µM (active)
NCCN,outcome,[2],inactive
N=C(N)c1ccc(OCCCCCOc2ccc(C(=N)N)cc2)cc1,AC50,[6],5.6 µM (active)
same,outcome,NCBI gene 24521,inactive
same,AC50,[7],16.1 µM (active)
same,outcome,[8],inactive
same,AC50,[9],2.33 µM (active)
same,AC50,[10],35.8 µM (active)
same,AC50,[11],6.98 µM (active)
same,outcome,[12],inactive
CCc1ccccc1O,outcome,[2],inactive
same,outcome,[12],inactive
CN(C)c1ccc(C(=C2C=CC(=[N+](C)C)C=C2)c2ccccc2)cc1,AC50,[7],860 nM (active) and 5.04 µM (active)
same,AC50,[4],1.29 µM (active) and 1.63 µM (active)
same,AC50,[5],8.3 µM (active)
O=C(CCCN1CCC(O)(c2ccc(Cl)cc2)CC1)c1ccc(F)cc1,AC50,[13],3.15 µM (active)
same,AC50,[7],0.376 µM (active)
same,outcome,[14],inactive
same,AC50,[9],2.55 µM (active)
same,outcome,[15],inactive
same,outcome,[10],inactive
same,AC50,[11],1.65 µM (active)
CS(=O)(=O)c1ccc([C@@H](CC2CCCC2)C(=O)Nc2cnccn2)cc1Cl,outcome,[16],inactive
same,outcome,[2],inactive
CN(C)CCOC(c1ccccc1)c1ccccc1,AC50,[6],7 µM (active)
same,AC50,[7],3.25 µM (active)
same,AC50,[9],5.8 µM (active)
same,outcome,[15],inactive
same,outcome,[10],inactive
same,AC50,[11],4.71 µM (active)
Clc1ccc(Nc2nnc(Cc3ccncc3)c3ccccc23)cc1,AC50,[7],2.08 µM (active)
same,AC50,[4],1.95 µM (active)
CCCCCC(C)OC(=O)COc1ccc(Cl)c2cccnc12 (stereo not given),AC50,[4],4.96 µM (active)
CC(C)(c1ccc(Oc2ccc(N)cc2)cc1)c1ccc(Oc2ccc(N)cc2)cc1,AC50,[17],9 µM (active)
CC(C)[C@@H]1CC[C@@H](C)C[C@H]1O,AC50,[17],13.1 µM (active)
C=CC(C)(CCC=C(C)C)OC(C)=O (stereo not given),outcome,[9],inactive

# From PubChem BioAssay (EPA / NIEHS)
